# Results published in PubChem BioAssay AID651813 (National Center for Advancing Translational Sciences (NCATS), 2012).
# The whole screen tested about 2,100 compounds, of which about 1,100 (52%) were called active. About 27% were inconclusive and are not listed. The call rests on the fitted dose curve; in most records, active means well fitted inhibition curve with a large enough effect; inconclusive means small, poorly fitted or top-dose-only effect; inactive means no such curve, though single readings can be large or run the other way. The set was probably picked from earlier hits. Some of the results follow.
# Biological target: DNA dC->dU-editing enzyme APOBEC-3G (Homo sapiens) (UniProt Q9HC16)
# Assay: qHTS for inhibitors of Vif-A3G interactions: Cherry picks counterscreen;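 further: hits raise yellow fluorescence by blocking Vif-driven A3G-eYFP degradation; nearly all actives have a fitted effect of over 70% in size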;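 on max response: max response given as percent of control signal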
# Conditions: HeLa A3G-eYFP + Vif (tagged APOBEC3G with the HIV-1 protein that degrades it), eYFP fluorescence, 24 h
# Method in brief: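 Readout is eYFP fluorescence (488 nm excitation, 500-530 nm emission) measured on Acumen Explorer after 24 h compound exposure, several concentrations, at 37 deg C. Cells: HeLa stably co-expressing Vif and C-terminally eYFP-tagged A3G; MG132 positive control.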
# Potency means the concentration at half of the fitted maximal effect.
# DNA dC->dU-editing enzyme APOBEC-3G (Homo sapiens), sequence (Q9HC16 whole entry, looked up): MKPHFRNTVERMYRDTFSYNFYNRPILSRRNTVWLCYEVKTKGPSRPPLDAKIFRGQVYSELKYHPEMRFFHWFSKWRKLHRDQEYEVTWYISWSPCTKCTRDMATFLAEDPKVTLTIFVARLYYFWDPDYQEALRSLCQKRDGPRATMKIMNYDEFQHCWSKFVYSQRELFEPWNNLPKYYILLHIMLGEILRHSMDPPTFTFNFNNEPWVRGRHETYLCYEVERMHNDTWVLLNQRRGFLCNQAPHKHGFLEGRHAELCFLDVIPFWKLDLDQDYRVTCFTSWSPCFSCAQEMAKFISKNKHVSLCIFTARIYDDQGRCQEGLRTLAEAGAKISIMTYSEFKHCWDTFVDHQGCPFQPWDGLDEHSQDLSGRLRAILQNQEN
Compound,max response,Potency
CN(C)c1ccc(/C=C(/C#N)C(=O)NCc2ccccc2)o1,,1.84 µM (active)
O=S(=O)(Nc1nc2ccccc2nc1OCC(F)(F)F)c1cccs1,-0.0016% (inactive),
CCc1ccc(NC(=O)c2sc3nc(C)c(C(=O)Nc4ccc(C)cc4C)c(-c4ccco4)c3c2N)cc1,,23.1 µM (active)
Cc1cccc(C=Nc2ccccc2C(N)=O)c1,,9.94 µM (active)
O=C(c1ccccn1)C1CCCN(Cc2cn[nH]c2-c2cc3ccccc3o2)C1 (configuration not stated),0.488% (inactive),
CN1C(=O)/C(=C\c2ccc(N(C)C)cc2)OC1=S,,2.8 µM (active)
CN(C)c1ccc2nc3c(=O)[nH]c(=O)nc-3n(CC(O)C(O)C(O)CO)c2c1 (configuration not stated),0.486% (inactive),
Cc1ccc2nc(/C(C#N)=C/c3ccc(O)c(O)c3)[nH]c2c1,43.5% (inactive),
NC(=O)c1cccc(-c2ccnc3c2CC(C(=O)NCc2ccco2)O3)c1 (configuration not stated),,17.7 µM (active)
CCCn1nc(C(=O)N2CC(=O)Nc3ccccc32)c2ccccc2c1=O,,7.04 µM (active)
O=C(O)c1cc(-c2ccc(/C=C3/SC(=S)N(Cc4ccccc4)C3=O)o2)ccc1Cl,,18.4 µM (active)
Cc1cccc(C)c1NC(=S)NC(C)CCc1ccccc1 (configuration not stated),-1.19% (inactive),
N#Cc1c(C(F)(F)F)cc(-c2ccccc2)nc1SCc1nc(N)nc(N2CCOCC2)n1,,2.91 µM (active)
Cc1ccc2ccc3c(c2n1)NS(=O)(=O)c1ccc(C(F)(F)F)cc1-3,,11.6 µM (active)
CNc1cncc(-c2cc(C)c(O)c(C)c2)n1,,4.98 µM (active)
CC(=O)Nc1ccc(C2=CC(=O)C[C@H](c3ccc(Cl)cc3)C2)cc1,,18.4 µM (active)
CCOc1ccc(CN2C(=O)c3ccccc3Sc3ccc(C(=O)O)cc32)cc1,,4.61 µM (active)
CCN(CC)c1ccc(C=NNc2ccc([N+](=O)[O-])cn2)cc1,,1.3 µM (active)
CCN(CC)CCCNc1ccc2ncn3c4ccc(O)cc4c(=O)c1c23,,23.1 µM (active)
Cc1ccc2nc(C)c(C(=O)NN=C3CCCCCC3)n2c1,-10.3% (inactive),
COc1cc(/C=C2\SC(=S)N(Nc3ncc(C(F)(F)F)cc3Cl)C2=O)ccc1O,,20.6 µM (active)
CCN(CC)c1ccc2c(c1)OC(N)=C(C#N)C2c1cccnc1 (configuration not stated),,15.8 µM (active)
CCC(=O)NC(=S)Nc1cccc(Cl)c1N1CCCC1,-18% (inactive),
COc1ccc(S(=O)(=O)NN(C)c2nc(C(F)(F)F)nc3ccccc23)cc1,,7.04 µM (active)

Compound,max response,Potency
COc1cc(OC)c(C2Nc3cccc4cccc(c34)N2)c(OC)c1,3.06% (inactive),
CCC(=O)NC(c1ccc(OC)cc1)c1c(O)ccc2ccccc12 (configuration not stated),,9.94 µM (active)
C=C(NC(=O)C(=C)NC(=O)c1csc(C2=NC3c4csc(n4)C4NC(=O)c5csc(n5)C(C(C)(O)C(C)O)NC(=O)C5CSC(=N5)/C(=C/C)NC(=O)C(C(C)O)NC(=O)c5csc(n5)C3(CC2)NC(=O)C(C)NC(=O)C(=C)NC(=O)C(=C)NC(=O)C(C(C)C)NC2C=Cc3c(C(C)O)cc(nc3C2O)C(=O)OC4C)n1)C(N)=O (configuration not stated),,7.04 µM (active)
O=C(Nc1nc(-c2ccccn2)cs1)C1CCCC1,-16.3% (inactive),
C=CCN1C(=O)/C(=C2/Sc3ccc(OC)cc3N2C)SC1=Nc1cccc(O)c1,,18.4 µM (active)
CCOC(=O)/C=c1\s/c(=C\c2c(OC)ccc3ccccc23)c(=O)n1CC(=O)NCC1CCCO1 (configuration not stated),,14.6 µM (active)
CC(C)CC[n+]1ccccc1/C=C/c1ccc(N(C)C)cc1,,16.4 µM (active)
Cc1cc(N/N=C/c2ccc([N+](=O)[O-])o2)nc2ccccc12,,23.1 µM (active)
O=C(N/N=C/c1ccc([N+](=O)[O-])o1)c1cn2ccc3ccccc3c2n1,3.73% (inactive),
Cc1cccc2cc3c(N)c(C(=O)Nc4ccc(N5CCOCC5)cc4)sc3nc12,,14 µM (active)
Nc1nonc1-c1nc2ccccc2n1Cc1ccc(F)cc1,,12.5 µM (active)
C[n+]1cc(C(=O)N2CCCCC2)ccc1/C=C/c1c[nH]c2ccccc12,,17.7 µM (active)
O=C(Nc1nnc(-c2ccc3c(c2)CCCC3)o1)c1c(F)cccc1F,11.9% (inactive),
CC(=O)Nc1ccc(S(=O)(=O)Nc2nc3ccccc3nc2Nc2ccc3ccccc3c2)cc1,-17.6% (inactive),
CCn1ncc(/C=N\NC(=O)c2csc3ccccc23)c1C,,5.59 µM (active)
CCn1nc(-c2ccccc2)c2nc3ccccc3nc21,,23.1 µM (active)
O=c1[nH]c2cc(Br)cnc2nc1/C=C(\O)c1ccc(F)cc1,,18.4 µM (active)
COc1cc2c(cc1OC)CN(C(=O)/C=C/c1cccs1)CC2,,1.25 µM (active)
O=C(NCc1cccnc1)c1cccc(NS(=O)(=O)c2ccc(Br)cc2)c1,,4.44 µM (active)
CCCCn1c(N)c(N(Cc2ccccc2OC)C(=O)c2ccc([N+](=O)[O-])s2)c(=O)[nH]c1=O,-2.93% (inactive),
Cc1ccc(N=Cc2c(O)n(-c3nccs3)c(=O)c3ccccc23)c(C)c1,-1.11% (inactive),
COCCN1C(=O)/C(=C/c2ccc(N3CCCC3)cc2)SC1=S,,7.31 µM (active)
CCOc1ccccc1N1CC(c2nc3ccccc3n2Cc2c(C)cc(C)cc2C)CC1=O (configuration not stated),-2.71% (inactive),
